Bioassay records as filed in PubChem.
POLI inh – DNA polymerase iota (human) inhibition; Potency, µM (top dose mostly 115 µM), for inactives: top-dose activity, negative = inhibition, usual class: inhibitors; Pol iota fluorescent replication assay, 10 min; 390,000 tested, 1% active; further: potency means the concentration at half of the fitted maximal effect
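Fluorescent replication assay read twice, at 0 min and 10 min after adding 50 nM (final) substrate. Enzyme (10 nM) and compounds were first incubated 15 min at room temperature; enzyme-free buffer wells were negative controls.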
Pol beta inh – blocks human DNA polymerase beta activity | AID 485314 | Potency, µM (top dose mostly 114 µM), for inactives: at the top dose activity change, negative = inhibition, usual class: inhibitors | 340,000 tested, 1.3% active | Pol beta primer extension/strand displacement, fluorescence kinetic | P06746; further: potency means the concentration at half of the fitted maximal effect; on the % scale 0 is the no-effect control and ±100 the full control effect
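Pol beta (10 nM) was preincubated with compound for 15 min at room temperature. The reaction was then started with 50 nM substrate and read immediately and after a further 10 min at room temperature.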
WRN helicase inh-1 – blocks human WRN helicase. WRN helicase unwinding, fluorescent forked duplex, kinetic. Q14191. 360,000 tested, 0.46% active. Potency, µM (top dose mostly 114 µM), for inactives: at the top dose activity change, negative = inhibition, hits mostly inhibitors; further: potency means the concentration at half of the fitted maximal effect; on the % scale 0 is the no-effect control and ±100 the full control effect; nearly all actives have a fitted effect of over 55% in size
Target sequence (Q14191 whole entry, looked up): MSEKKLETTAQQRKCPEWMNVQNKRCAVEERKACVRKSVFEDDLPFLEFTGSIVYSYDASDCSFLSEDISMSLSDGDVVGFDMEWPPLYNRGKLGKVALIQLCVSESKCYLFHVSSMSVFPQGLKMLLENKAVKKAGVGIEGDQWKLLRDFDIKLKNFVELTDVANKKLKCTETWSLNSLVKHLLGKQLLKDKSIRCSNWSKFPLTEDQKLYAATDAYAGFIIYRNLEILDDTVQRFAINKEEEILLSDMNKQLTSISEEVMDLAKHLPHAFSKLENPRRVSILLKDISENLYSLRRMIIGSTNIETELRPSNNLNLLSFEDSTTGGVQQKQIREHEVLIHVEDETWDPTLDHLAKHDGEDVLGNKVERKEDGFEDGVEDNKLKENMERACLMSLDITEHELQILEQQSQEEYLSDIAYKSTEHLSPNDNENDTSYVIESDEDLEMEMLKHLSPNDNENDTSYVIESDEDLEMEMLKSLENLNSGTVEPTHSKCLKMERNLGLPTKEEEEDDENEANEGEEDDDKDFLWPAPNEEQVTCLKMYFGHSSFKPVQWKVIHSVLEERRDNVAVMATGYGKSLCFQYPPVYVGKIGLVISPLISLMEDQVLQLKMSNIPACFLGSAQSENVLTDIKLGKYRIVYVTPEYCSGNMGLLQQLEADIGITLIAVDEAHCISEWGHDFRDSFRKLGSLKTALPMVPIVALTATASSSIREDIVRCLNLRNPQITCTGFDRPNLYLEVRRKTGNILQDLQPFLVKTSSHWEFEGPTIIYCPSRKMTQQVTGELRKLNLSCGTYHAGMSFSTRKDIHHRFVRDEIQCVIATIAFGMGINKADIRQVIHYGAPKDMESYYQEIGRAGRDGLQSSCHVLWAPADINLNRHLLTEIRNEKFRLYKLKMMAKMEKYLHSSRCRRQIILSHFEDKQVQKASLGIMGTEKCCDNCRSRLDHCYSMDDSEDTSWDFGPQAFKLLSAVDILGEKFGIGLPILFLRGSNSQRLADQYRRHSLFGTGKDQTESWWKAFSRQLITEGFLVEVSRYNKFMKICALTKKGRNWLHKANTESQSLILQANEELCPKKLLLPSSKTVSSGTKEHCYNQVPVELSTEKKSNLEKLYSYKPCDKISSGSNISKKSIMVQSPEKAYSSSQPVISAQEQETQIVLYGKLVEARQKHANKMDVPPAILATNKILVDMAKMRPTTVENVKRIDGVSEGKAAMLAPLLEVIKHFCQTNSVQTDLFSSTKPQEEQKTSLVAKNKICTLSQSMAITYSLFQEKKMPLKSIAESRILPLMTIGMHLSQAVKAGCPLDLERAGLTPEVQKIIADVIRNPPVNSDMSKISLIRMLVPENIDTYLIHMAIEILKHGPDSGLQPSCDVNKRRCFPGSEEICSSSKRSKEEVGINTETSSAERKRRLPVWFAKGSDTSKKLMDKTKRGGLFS
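Enzyme (20 nM final) and test compound sit together 15 min at room temperature before substrate addition. Substrate is a single-forked duplex oligonucleotide (100 nM) labelled with fluorophore and quencher, with 2 mM ATP; helicase unwinding raises red fluorescence, read kinetically.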
FEN1 inh-1 – human FEN1 inhibition; P39748; Potency, µM (top dose mostly 114 µM), inactives show top-dose activity change, negative = inhibition, hits mostly inhibitors; 390,000 tested, 0.35% active; Recombinant FEN1 flap cleavage, fluorescence, 15 min; further: potency means the concentration at half of the fitted maximal effect; on the % scale 0 is the no-effect control and ±100 the full control effect; nearly all actives have a fitted effect of over 65% in size
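Concentration–response screening of FEN1 (10 nM): 15 min compound preincubation at room temperature, reaction started with 50 nM substrate and read at 0 and 15 min. Corrected, normalized data were fitted by a four-parameter Hill equation.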
Pol kappa inh-1 – blocks human DNA polymerase kappa activity | Q9UBT6 | purified Pol kappa, fluorescent DNA synthesis assay, 10 min | Potency, µM (highest dose often 107 µM), without a hit: at the highest dose activity, negative = inhibition, hits mostly inhibitors | 400,000 tested, 0.53% active; further: potency means the concentration at half of the fitted maximal effect; on the % scale 0 is the no-effect control and ±100 the full control effect
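Here, compound and 10 nM enzyme are combined for 15 min at room temperature; adding 50 nM substrate (final) starts DNA synthesis, tracked by fluorescence at 0 and 10 min against buffer-only wells.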
Pol eta inh-1 – blocks human DNA polymerase eta activity. Potency, µM (top dose mostly 114 µM), for inactives: top-dose activity change, negative = inhibition, hits mostly inhibitors. 390,000 tested, 1.2% active. recombinant Pol eta, fluorescent DNA replication assay; further: potency means the concentration at half of the fitted maximal effect; on the % scale 0 is the no-effect control and ±100 the full control effect
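Fluorescent replication assay: 50 nM final substrate added after a 15 min room-temperature compound preincubation with 10 nM enzyme. Signal taken at 0 min and again at 10 min.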
TbPGK inh – validation of Trypanosoma brucei phosphoglycerate kinase inhibitors | shares compounds with Pol kappa inh-1 | TbPGK coupled GAPDH assay, Kinase-Glo luminescence | Potency, µM (doses to about 57.5 µM), without a hit: at the top dose activity change, negative = inhibition, usual class: inhibitors | 500 tested, 79% active; further: potency means the concentration at half of the fitted maximal effect; on the % scale 0 is the no-effect control and ±100 the full control effect; nearly all actives have a fitted effect of over 65% in size
POLI cherry-pick – Human Pol iota inhibitor confirmatory assay; shares compounds with Pol kappa inh-1; Pol iota primer extension, TAMRA/BHQ fluorescence; Potency, µM, hits mostly inhibitors; 1,500 tested, 77% active; AID 720496; further: potency means the concentration at half of the fitted maximal effect
GALK confirm – galactokinase (human) inhibition, confirmation | shares compounds with Pol eta inh-1 | purified GALK, Kinase-Glo ATP depletion luminescence | Potency, µM (top dose mostly 115 µM), for the others: top-dose activity, negative = inhibition, hits mostly inhibitors | 150 tested, 70% active
Redox cycling – counter-screen for GALK inhibitors: redox cycling H2O2 generation; shares compounds with Pol eta inh-1; Phenol red-HRP H2O2 redox cycling, absorbance 600 nm; Potency, µM (highest dose often 115 µM), for the others: at the top dose activity change, negative = H2O2 signal, actives largely listed as inhibitors; 150 tested, 40% active; AID 2035
HEK293 tox – reduces HEK-293 cell viability in GALK counter-screen; shares compounds with Pol eta inh-1; HEK-293 viability, ATP luminescence (CellTiter-Glo), 24/48 h; Potency, µM (titrated, usually from 46.1 µM), without a hit: top-dose activity change, negative = cytotoxicity, actives largely listed as inhibitors; 170 tested, 10% active; AID 2547; further: potency means the concentration at half of the fitted maximal effect; on the % scale 0 is the no-effect control and ±100 the full control effect
Pol kappa inh-2 – confirmation of human DNA polymerase kappa inhibitors | Potency, µM, hits mostly inhibitors | purified Pol-kappa, fluorescent strand-displacement substrate | 920 tested, 76% active | shares compounds with Pol eta inh-1; further: potency means the concentration at half of the fitted maximal effect
Pol eta inh-2 – confirmation of human DNA polymerase eta inhibitors | shares compounds with Pol eta inh-1 | Pol eta primer extension, TAMRA/BHQ fluorescence, 10 min | Potency, µM, usual class: inhibitors | 2,600 tested, 64% active; further: potency means the concentration at half of the fitted maximal effect
FEN1 inh-2 – FEN1 inhibition, cherry-pick retest. Potency, µM, most hits filed as inhibitors. 880 tested, 79% active. shares compounds with FEN1 inh-1. AID 720498. FEN1 flap cleavage, TAMRA/BHQ2 fluorogenic DNA substrate; further: potency means the concentration at half of the fitted maximal effect; nearly all actives have a fitted effect of over 60% in size
WRN helicase inh-2 – WRN helicase inhibition, cherry-pick retest | shares compounds with WRN helicase inh-1 | WRN helicase DNA unwinding, fluorescence kinetic | Potency, µM (series often up to 57.1 µM), inactives show at the top dose activity, negative = inhibition, most hits filed as inhibitors | 610 tested, 63% active | AID 720497; further: potency means the concentration at half of the fitted maximal effect; nearly all actives have a fitted effect of over 65% in size
TO DNA binding – counter-screen for WRN helicase inhibitors: DNA binding; shares compounds with WRN helicase inh-1; thiazole orange DNA binding displacement, fluorescence; Potency, µM (doses to about 57.1 µM), inactives show at the highest dose activity change, negative = inhibition, hits mostly inhibitors; 610 tested, 10% active; AID 720499;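 further: drop in dye fluorescence marks compound binding to DNA; potency means the concentration at half of the fitted maximal effect; on the % scale 0 is the no-effect control and ±100 the full control effect; nearly all actives have a fitted effect of over 60% in size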
BLM counter – BLM helicase inhibition, WRN selectivity check; shares compounds with WRN helicase inh-1; 610 tested, 60% active; Potency, µM (doses to about 57.1 µM), inactives show at the highest dose activity change, negative = inhibition, actives largely listed as inhibitors; Recombinant BLM helicase DNA unwinding, red fluorescence; further: potency means the concentration at half of the fitted maximal effect; nearly all actives have a fitted effect of over 60% in size
Active calls of the source: *; ? = inconclusive; nt = no result given; [ ] = another dose, or the depositor's remark. In the library only some 2.4% were active in any assay of this set; here they are far more common. The call rests on the fitted dose curve; in most records, active means well fitted curve in the direction sought with a large enough effect; inconclusive means small, poorly fitted or top-dose-only effect, or another doubt; inactive means no such curve, though single readings can be large; an effect the other way counts as inactive or inconclusive.

SMILES	POLI inh	Pol beta inh	WRN helicase inh-1	FEN1 inh-1	Pol kappa inh-1	Pol eta inh-1	TbPGK inh	POLI cherry-pick	Pol eta inh-2	FEN1 inh-2	WRN helicase inh-2	TO DNA binding	BLM counter	others
CCCCN1C(=O)/C(=C/C=C/c2ccco2)C(=O)NC1=S	28µM*	3.5µM*	2.7µM*	25µM*	18µM*	3.5µM*	13µM*	24*	17*	34*	12µM*	83%	6.8µM*
O=c1[nH]c(=S)n(-c2ccccc2F)c(O)c1C=NCc1ccco1	8%	13%	2%	-1%	3%	-1%	nt	nt	nt	nt	nt	nt	nt
CN1C(=O)C(=Cc2ccc(N3CCCCCC3)o2)C(=O)N(C)C1=S	?	?	-47%	-3%	-22%	?	nt	nt	nt	nt	nt	nt	nt
Cc1[nH]c(=O)n(C(C)(C)C)c(=O)c1Cl	nt	nt	nt	nt	17%[60.1 µM]	nt	nt	nt	nt	nt	nt	nt	nt
O=C1C[C@@H](c2ccc(O)cc2)Oc2cc(O)cc(O)c21	11%	-19%	3%	6%	-2%	-14%	nt	nt	nt	nt	nt	nt	nt
COC[C@H]1OC(=O)c2coc3c2[C@@]1(C)C1=C(C3=O)[C@H]2CCC(=O)[C@@]2(C)C[C@H]1OC(C)=O	nt	nt	nt	nt	-14%[19.4 µM]	nt	nt	nt	nt	nt	nt	nt	nt
N/C(=N\N=C/c1ccc(-c2ccc(O)c(C(=O)O)c2)o1)N[N+](=O)[O-]	3.5µM*	3.5µM*	25µM*	50µM*	8.9µM*	4.5µM*	6.5µM*	3*	4.3*	nt	7.6µM*	?	6.8µM*	Pol kappa inh-2=3*
COc1ccc(CN2C(=O)NC(=O)/C(=C/c3ccoc3)C2=O)cc1	10µM*	10µM*	40µM*	22µM*	20µM*	20µM*	4.6µM*	19*	27*	76*	7.6µM*	-3%	2.4µM*
COc1cccc2c1C(=O)c1c(O)c3c(c(O)c1C2=O)CC(O)(C(C)=NO)CC3OC1CC(N)C(O)C(C)O1 (stereo not given)	79µM*	nt	2.7µM*	?	?	18µM*	nt	21*	43*	30*	22µM*	163%	22µM*
O=c1c(O)c(-c2ccc(O)c(O)c2)oc2cc(O)cc(O)c12	0.56µM*	0.2µM*	?	40µM*	0.95µM*	0.71µM*	?	15*	12*	nt	1.2µM*	?	1.1µM*	GALK confirm=42µM*;Redox cycling=-2%;HEK293 tox=?;Pol kappa inh-2=3*
Cc1cc(/C=C2\C(=O)NC(=O)N(c3ccccc3F)C2=O)c(C)n1-c1cc(C(=O)O)cc(C(=O)O)c1	?	10µM*	40µM*	?	?	3.2µM*	?	19*	7.6*	nt	?	-8%	-4%
Cc1cccc(N2C(=O)/C(=C/c3ccc(N4CCN(C)CC4)o3)C(=O)NC2=S)c1C	?	-2%	32µM*	-15%	?	20µM*	nt	60*	30*	85*	nt	nt	nt	Pol kappa inh-2=8.4*
O=C1NC(=O)N(CC2CCCO2)C(=O)/C1=C/c1cccs1 (stereo not given)	?	?	-15%	?	?	?	nt	nt	nt	nt	nt	nt	nt
CC1(C)OC(c2ccccc2)=C/C(=C/C=C2C(=O)NC(=S)NC2=O)O1	?	50µM*	8.9µM*	?	?	?	nt	67*	76*	85*	nt	nt	nt
O=C1NC(=O)N(Cc2ccc(F)cc2)C(=O)/C1=C\C=C\c1ccco1	14µM*	?	35µM*	?	?	20µM*	nt	?	30*	nt	7.6µM*	-12%	4.3µM*
CN1/C(=C\C=C2C(=O)NC(=S)NC2=O)C(C)(C)c2ccccc21	-9%	?	14%	40µM*	52%	79µM*	nt	?	85*	76*	nt	nt	nt	Pol kappa inh-2=60*
CCOc1ccc(N2C(=O)NC(=O)/C(=C\c3ccccc3[N+](=O)[O-])C2=O)cc1	?	-11%	-6%	-24%	-14%	2%	nt	nt	nt	nt	nt	nt	nt
COc1cc(/C=C2/C(=O)NC(=O)N(c3ccc(C)cc3)C2=O)cc(OC)c1OC	69%	-23%	?	0%	-14%	-14%	nt	nt	nt	nt	nt	nt	nt
CN1C(=O)NC(=O)/C(=C/c2ccc([N+](=O)[O-])o2)C1=O	?	32µM*	?	25µM*	22µM*	3.5µM*	2.6µM*	6*	4.3*	34*	nt	nt	nt
